Measurements as given in PubChem BioAssay AID651820 (National Center for Advancing Translational Sciences (NCATS), 2012).
The campaign covered roughly 340,000 compounds. About 12,000 (3.5%) were called active. About 18% were inconclusive and are not listed. The sample holds actives, similar compounds and a random draw of the others, so the mix is not that of the screen. A number with no mark means an inactive call. Calls come from the whole dose curve; as a rule, active = well fitted inhibition curve with a large enough effect; inconclusive = small, poorly fitted or top-dose-only effect, or another doubt; inactive = no such curve, though single readings can be large or run the other way.

assay: qHTS Assay for Inhibitors of Hepatitis C Virus (HCV); details: Huh7.5.1 HCVcc-Cre infection, luciferase reporter, 44 h; series mostly up to 41.8 µM; activity change, negative = inhibition: at the top concentration
Procedure, shortened: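 HCVcc-Cre virus at an moi near 0.5 was added right after compound to cells cultured 4 h from seeding (1,000 cells/well). Luciferase activity was determined 44 h later, 15 min after substrate addition at RT.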
% is set by controls: 0 for no effect and ±100 for the full control effect; potency is the fitted concentration of half-maximal effect.

Structure (SMILES)	activity change, negative = inhibition	Potency
O=C(N/N=C/c1ccoc1)c1ccc(Cl)cc1Cl	-0.768%	
CC[C@]12c3[nH]c4ccc(OC)cc4c3CCN1C(=O)C(CC(=O)NCc1ccco1)C[C@@H]2C(=O)N1CCN(C(=O)C2CC2)CC1 (some centres not stated)	36.7%	
CC1=CC(C)(C)Nc2ccc(OC(=O)CN3C(=O)C4CCCCC4C3=O)cc21 (configuration not stated)		11.2 µM (active)
O=C1NCC(c2ccccc2)(c2ccccc2)C(=O)N1	38.7%	
Cc1nc(Nc2ccccc2F)c2nnn(Cc3ccccc3Cl)c2n1	6.92%	
CCC(=O)NC(=S)Nc1ccc(NC(=O)c2ccco2)c(Cl)c1	-21.3%	
COc1ccc(S(=O)(=O)N2CCN(c3cnccn3)CC2)cc1	16.3%	
CN1CCOC1c1ccc(C2OCCN2C)cc1 (configuration not stated)	17.6%	
COc1c(C)cc(C(=O)C2CCCN(S(=O)(=O)c3c(C)noc3C)C2)cc1C (configuration not stated)		10 µM (active)
O=C(c1ccccc1)N1CCN(c2ccc([N+](=O)[O-])c(NCc3ccco3)c2)CC1		8.91 µM (active)
COc1ccccc1Oc1nc(-c2cccnc2)nc2ccccc12	-18%	
Cc1ccc(C(=O)NCCN2CCOCC2)cc1C	19.4%	
Clc1ccc(Nc2ncnc3c2nnn3Cc2ccccc2)cc1	2.81%	
COc1cccc(CC(=O)Nc2nc(-c3ccc(OC)c(OC)c3)cs2)c1		12.6 µM (active)
C[C@@H]1CN([C@H](C)CO)C(=O)c2cc(NC(=O)NC3CCCCC3)ccc2O[C@H]1CN(C)S(C)(=O)=O	0.0101%	
CCN(CC)S(=O)(=O)c1ccc(Cl)c(NC(=O)c2ccncc2)c1	-20.9%	
COC(=O)c1ccc(C)c(NC(=O)Cn2c(C)csc2=O)c1	4.64%	
COc1ccc(CCNC(=O)C2CCCN(Cc3nc(-c4cccc(Cl)c4)oc3C)C2)cc1OC (configuration not stated)		10 µM (active)
O=S(=O)(NC1CC1)c1ccc2c3c(cccc13)CC2	-28%	
CN(C)CCNC(=O)/C(=C/c1cccc([N+](=O)[O-])c1)NC(=O)c1ccccc1	15.7%	
Nn1c(SCC(=O)NC2CCCc3ccccc32)nnc1C1CC1 (configuration not stated)	-12.4%	
O=C(NCc1ccccc1Cl)C1CCCO1 (configuration not stated)	18.6%	
O=C(NCCCN1CCOCC1)c1cn(-c2ccccc2)nc1-c1ccc(F)cc1	-20.5%	
COc1ccc(N2CCN(S(=O)(=O)c3ccc4c(c3)NC(=O)C(C)C(=O)N4)CC2)cc1 (configuration not stated)	0.721%	
O=C(CSc1nnc(CN2CCCC2)n1-c1ccc(F)cc1)c1ccc2c(c1)OCO2	-6.26%	
CCN1CCC(O)(/C=C/c2ccc(C)cc2)C(C(=O)/C=C/c2ccc(C)cc2)C1 (configuration not stated)		14.1 µM (active)

Structure (SMILES)	activity change, negative = inhibition	Potency
Cc1cccc(-c2nc(Nc3ccc(O)cc3)c3ccccc3n2)c1		12.6 µM (active)
CCN(CC(=O)Nc1ccccc1C(F)(F)F)C(=O)C1CCN(C(=O)Nc2ccccc2)CC1	1.26%	
CC(C)c1ccc2c(c1)c(SC(C)(C)C)c(CC(C)(C)C(=O)O)n2Cc1ccc(Cl)cc1		10 µM (active)
COc1cccc(OC)c1C(=O)NC(=S)N1C[C@H]2C[C@H](C1)c1cccc(=O)n1C2	24.9%	
COc1cc2[nH]c(O)c(C=O)c2cc1OC	7.9%	
COc1ccc(CNC(=O)COC(=O)C(CCSC)N2C(=O)c3ccccc3C2=O)cc1 (configuration not stated)	4.01%	
Cc1cccc(-n2ncc(Cl)c(Cl)c2=O)c1		11.2 µM (active)
CC(C)CC1(C)NC(=O)N(CC(=O)Nc2ccc3c(c2)OCCO3)C1=O (configuration not stated)	5.63%	
COc1cccc(/C(C)=N/Nc2ncc(Cl)cc2Cl)c1	-0.35%	
CC(C)NC(=O)Nc1cccc2c1O[C@@H](CN(C)S(=O)(=O)c1ccc(F)cc1)[C@@H](C)CN([C@H](C)CO)C2=O	17.9%	
Cc1ccc(Br)c(NS(=O)(=O)c2cccc(C(=O)N3CCNC(=O)C3)c2)c1	21%	
Cc1nnc(N/N=C/c2cccs2)[nH]c1=O	15.5%	
CCN1CCN(CCNC(=O)c2ccc3c(c2)NC(=O)/C(=C\c2ccc(OC)c(OC)c2)S3)CC1		31.6 µM (active)
CCOc1ccc(-n2c(O)c(/C=N/c3ccnn3Cc3ccncc3)c3ccccc3c2=O)cc1	-0.515%	
COC(=O)C1=C(c2ccc(F)cc2F)C[C@@H]2CC[C@H]1N2C(=O)NC1CC1	18.2%	
COc1ccc(-c2csc(NC(=O)c3ccc(N4C(=O)CCC4=O)cc3)n2)cc1OC	-26.9%	
CC[C@]12c3[nH]c4cc(CCC(=O)N(C)C)ccc4c3CCN1C(=O)[C@@H](CC(=O)NCc1ccco1)C[C@@H]2C(=O)N1CCN(C(=O)c2ccco2)CC1	-1.33% [at 8.37 µM]	
O=C(Nn1c(-c2ccccc2)nc2ccccc2c1=O)c1ccc([N+](=O)[O-])cc1	0.828%	
Cc1cc(N2CCOCC2)nc(-c2ccc(Br)cc2)n1		10 µM (active)
COc1ccc(CC(=O)Nc2ccccc2NC(=O)c2ccco2)cc1OC	-1.79%	
Cc1cccc(N(Cc2ccccc2)C(=O)c2cc(S(=O)(=O)N3CCOCC3)ccc2F)c1	-3.25%	
O=C(/C=C/c1ccc([N+](=O)[O-])o1)NNC(=O)c1ccc(F)cc1		14.1 µM (active)
Cc1ccc(NC(=O)Cn2c(C)csc2=O)cc1	11%	
O=C1C=C(NS(=O)(=O)c2ccccc2)C(=O)c2ccccc21	-5.95%	
Cc1oc2c(F)c(F)c(F)c(F)c2c1S(=O)(=O)Nc1cccc(C(F)(F)F)c1		4.47 µM (active)
COc1ccccc1CC(=O)Nc1ccc(S(=O)(=O)N2CCCC2)cc1	-19.2%	

Structure (SMILES)	activity change, negative = inhibition	Potency
C[C@H]1COC(=O)[C@H](CC(=O)OC(C)(C)C)C/C=C\C[C@@H](CC(=O)N[C@H](CO)Cc2ccccc2)C(=O)N1	19.3%	
COc1ccc(CCNC(=O)COC(=O)c2cc(=O)c3ccccc3o2)cc1	-17.9%	
NC(=O)c1ccc(N2CCCC2)nc1	19%	
O=C(Nc1ccon1)c1sc2ccccc2c1Cl	-6.93%	
Cc1c(Cl)cnc(NC(=O)COC(=O)C2CCCC2)c1Cl	-26.3%	
O=C(CC1SC(N2CCCC2)=NC1=O)Nc1ccc(C(=O)NCCc2ccc(F)cc2)cc1 (configuration not stated)	6.88%	
COc1ccccc1OCCNc1cc(N2CCOCC2)ccc1[N+](=O)[O-]		14.1 µM (active)
CC(CN1CCOCC1)c1ccccc1 (configuration not stated)	10.7%	
CC(NC(=O)c1ccccc1SCC(=O)N1CCCC1)c1ccccc1 (configuration not stated)	22.8%	
O=C(O)C1CCN(S(=O)(=O)N2CCOCC2)CC1		22.4 µM (active)
CCCc1nc2ccccc2c(C(=O)OCc2nnc(-c3cc(OC)c(OC)c(OC)c3)o2)c1CC		2.82 µM (active)
Cc1nn2c(NCCN(C)C)c3c(nc2c1-c1ccccc1)CCC3		12.6 µM (active)
C[C@@H]1ON(C)[C@H]2C[C@H]3c4cc(N5CCN(C)CC5)ccc4CCN3C(=O)[C@@H]12	24.6%	
C#CC(C)(C)NC(=O)CSc1nc2c(c(=O)n(C)c(=O)n2C)n1CCCC	-15.9%	
C[C@H](OC(=O)n1ccnc1)[C@@H]1O[C@@]2(C)CCC[C@@H]1O2	4.05%	
CCCCn1c(SCC(=O)NCC2CCCO2)nc2ccc(N3CCOCC3)cc2c1=O (configuration not stated)	-14.7%	
COC(=O)CNc1nc(Cl)nc(N2CCC(C)CC2)n1	7.19%	
Cc1ccc(NC(=O)CCN2C(=O)c3ccccc3C2=O)cc1C	-7.16%	
O=S1(=O)CSCS(=O)(=O)C1	4.27%	
O=C(Nc1cccc(C(F)(F)F)c1)c1cnccn1	11.3%	
CCCCNC(=O)CSc1nccn1Cc1ccccc1	12.3%	
Cc1ccc2nc(S(=O)(=O)O)[nH]c2c1	14.7%	
CC(C)(C)C(=O)Nc1cccc(-c2ccc[nH]2)n1	-21%	
CCOc1cc(/C=N/O)cc(Br)c1OC		8.91 µM (active)
CCC1CCCCN1CCCNC(=O)C1CCC(Cn2c(=O)[nH]c3ccccc3c2=O)CC1 (configuration not stated)	-13.2%	
O=C(COc1ccc(Br)cc1F)NCC1(N2CCCCC2)CCCCC1		inactive

Structure (SMILES)	activity change, negative = inhibition	Potency
Cc1nc2ccc(NC(=O)C3CCCCC3)cc2s1	15.5%	
O=C(CSc1nc(Nc2ccccc2)nc(N2CCOCC2)n1)Nc1cc(Cl)ccc1O		10 µM (active)
Cc1sc(NC(=O)C2=COCCO2)c(C#N)c1C	14.2%	
COC(=O)C1=C(C)NC(=S)NC1c1ccc(OCC(=O)N2CC(C)OC(C)C2)c(OC)c1 (configuration not stated)	10.3%	
O=C(Nc1nnc(-c2ccccc2)o1)c1cc(-c2cccs2)nc2ccccc12	-12.9%	
O=C(Nc1ccc(N2CCN(C(=O)c3cccs3)CC2)cc1)c1cccnc1Cl	-12.3%	
CC(C(=O)Nc1ccc(S(=O)(=O)N2CCCC2)cc1)N(C)Cc1ccc(F)cc1 (configuration not stated)	-4.33%	
CCN(CC)CCNC(=O)c1sc2ncn(CC(=O)Nc3ccc(C)c(Cl)c3)c(=O)c2c1C		8.91 µM (active)
COc1ccc(S(=O)(=O)N2C[C@H]3CON(C)[C@H]3C[C@H]2c2cccc(Br)c2)cc1	28% [at 8.37 µM]	
CC(=O)c1cccc(CN2CCC(CO)(Cc3ccccc3)CC2)c1	-1.38%	
NS(=O)(=O)c1ccc(CCNC(=O)CN2C(=O)c3ccccc3S2(=O)=O)cc1	2.87%	
COc1ccc(S(=O)(=O)Nc2ccc(S(=O)(=O)N3CCCCC3)cc2)cc1OC	-1.61%	
Nc1ncnc2c1cnn2C1CC(O)C(CO)O1 (configuration not stated)	24.9%	
O=C(C[C@H]1C[C@H](C(=O)N2CCOCC2)[C@@]2(CCC3CCCC3)c3[nH]c4ccc(Cl)cc4c3CCN2C1=O)NCc1ccco1	43.8%	
CCN(C(=O)COC(=O)CCOc1cccc(C)c1)c1c(N)n(Cc2ccccc2)c(=O)[nH]c1=O	23.4%	
CN(C)c1ccc(-n2cccc2/C=C2/SC(=Nc3ccc(F)cc3)NC2=O)cc1	-22%	
CC(=O)c1c(C)oc2ccc(NS(=O)(=O)c3ccc(C(=O)O)cc3)cc12	3.69%	
CCCn1nnc2sc3c(c2c1=O)CCC(C)C3 (configuration not stated)	0.285%	
COc1ccc(C2NCCCC2c2ccccc2)cc1 (configuration not stated)	1.92%	
COc1ccc(-c2c(C#Cc3ccsc3)c3cc(-c4ccc(CN5CCOCC5)cc4)ccc3n2C)cc1	3.05%	
CC(C)(C)c1ccc(OC2=CS(=O)(=O)c3ccccc32)cc1	-5.07%	
c1ccc(Cc2ccc(OCCn3ccnc3)cc2)cc1		12.6 µM (active)
Cc1nn(C)c(Oc2ccc(Cl)cc2)c1C=O	-11.1%	
Cc1cccc(Nc2nc(-c3ccccc3)cs2)n1	-8.65%	
